# Measurements published in PubChem BioAssay.
# Active and inactive are the calls of the source.
# Columns and labels:
# [1] = target: Albumin (Bos taurus) (UniProt P02769); assay: bovine serum albumin binders on microarray, profiling panel, artefact control for SMM control protein annotation, biochemical, small-molecule microarray, Alexa647 label, 635/667 nm fluorescence (AID 1118); details: BSA-A647 binding, fluorescence 635 nm, higher = more signal;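 further: score merges 667 nm emission intensity and signal-to-noise per printed compound spot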
# Sequence of Albumin (Bos taurus) (P02769 whole entry, looked up): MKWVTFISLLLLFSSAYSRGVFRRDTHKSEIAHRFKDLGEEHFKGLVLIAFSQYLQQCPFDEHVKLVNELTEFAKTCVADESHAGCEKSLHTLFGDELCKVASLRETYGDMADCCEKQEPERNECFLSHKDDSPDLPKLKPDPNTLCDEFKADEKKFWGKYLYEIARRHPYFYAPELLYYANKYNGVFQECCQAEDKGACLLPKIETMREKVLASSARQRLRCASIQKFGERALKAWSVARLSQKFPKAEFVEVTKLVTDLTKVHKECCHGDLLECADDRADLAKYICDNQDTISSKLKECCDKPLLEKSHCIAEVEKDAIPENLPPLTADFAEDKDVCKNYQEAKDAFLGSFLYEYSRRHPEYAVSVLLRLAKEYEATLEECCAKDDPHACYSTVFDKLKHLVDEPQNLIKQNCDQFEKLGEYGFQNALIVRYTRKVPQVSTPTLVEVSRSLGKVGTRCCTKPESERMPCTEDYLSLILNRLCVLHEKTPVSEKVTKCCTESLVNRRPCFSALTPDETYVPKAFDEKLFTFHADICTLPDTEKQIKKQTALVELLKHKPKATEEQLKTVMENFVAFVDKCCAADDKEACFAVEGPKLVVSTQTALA
# [2] = small-molecule microarray binders of probe aXIP, primary screen, biochemical, NeuroSMM set, 635/667 nm fluorescence (AID 1119); details: higher = more signal, called active from +8 up or from −8 down;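 further: probe is the protein aXip251-270 applied at 1 µg/mL to compound-printed slides; binding of probe to printed compounds measured as 667 nm fluorescence plus signal to noise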
# [3] = small-molecule binders of probe aNOTCH3, primary screen, biochemical, small-molecule microarray, 635/667 nm fluorescence (AID 1120); details: higher = more signal;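 further: probe is a biotin-tagged antibody raised against NOTCH3 rather than NOTCH3 protein; score merges spot fluorescence near 667 nm with spot signal to noise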
# [4] = small-molecule binders of probe aNOTCH2, primary screen, biochemical, small-molecule microarray, 635/667 nm fluorescence (AID 1121); details: higher = more signal;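 further: score merges feature fluorescence read at 667 nm with its signal to noise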
# [5] = target: Carbonic anhydrase 2 (Homo sapiens) (UniProt P00918); assay: CAII small-molecule binders, profiling panel, biochemical, small-molecule microarray, Alexa647-labelled CAII (AID 1122); details: CAII-A647 binding fluorescence, higher = more signal
# [6] = COS7 lysate on small-molecule microarray, probe aHis, 635 nm (AID 1123); details: COS7 cell lysate, fluorescence, higher = more signal;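 further: z-score combines 667nm fluorescence intensity with signal-to-noise per printed compound spot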
# [7] = compound binding in COS7 lysate, probe aLAP1, primary screen, cell lysate, small-molecule microarray (AID 1124); details: probe aLAP1, fluorescence, higher = more signal;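 further: lysate comes from COS7 cells expressing LAP1 and is applied at 0.3 µg/mL; score merges spot fluorescence near 667 nm with signal-to-noise over triplicate slides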
# [8] = test system: Sam68 (KHDRBS1); assay: Sam68 small-molecule binders, primary screen, biochemical, small-molecule microarray, 635 nm fluorescence (AID 1125); details: small-molecule microarray binding, higher = more signal;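 further: score merges 667 nm channel intensity with signal to noise over triplicate slides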
# [9] = test system: Chordin-like protein 2 (CHRDL2); assay: CHRDL2 small-molecule binders, primary screen, biochemical, small-molecule microarray, 635 nm fluorescence (AID 1126); details: small-molecule microarray binding, fluorescence 635 nm; higher = more signal;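 further: printed compound slides probed with Chrdl2 protein at 4 µg/mL for 1 h at 4 C; score merges 667 nm emission intensity with signal to noise over three replicate slides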
# [10] = target: Concanavalin-A (Canavalia ensiformis) (UniProt P02866); assay: ConA small-molecule binders, primary screen, artefact control for SMM control protein annotation, biochemical, small-molecule microarray, Alexa647 label, 635 nm (AID 1127); details: ConA-A647 binding fluorescence, higher = more signal;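 further: z combines 667 nm emission intensity with signal-to-noise across three replicate slides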
# Sequence of Concanavalin-A (Canavalia ensiformis) (P02866 whole entry, looked up): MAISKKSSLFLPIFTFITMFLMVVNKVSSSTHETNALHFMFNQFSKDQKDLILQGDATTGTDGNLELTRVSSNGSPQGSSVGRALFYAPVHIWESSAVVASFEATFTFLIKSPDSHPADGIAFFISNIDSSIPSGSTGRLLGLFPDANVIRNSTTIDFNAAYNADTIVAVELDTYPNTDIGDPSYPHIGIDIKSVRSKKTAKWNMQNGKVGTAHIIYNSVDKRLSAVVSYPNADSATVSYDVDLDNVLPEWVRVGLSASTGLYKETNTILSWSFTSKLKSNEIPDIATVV
# [11] = anti-His antibody binders, primary screen, artefact control for SMM control protein annotation, biochemical, small-molecule microarray, 635 nm fluorescence (AID 1128); details: anti-His Alexa647 antibody binding, higher = more signal;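 further: score merges feature fluorescence with signal-to-noise for each printed compound spot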
# [12] = test system: Human papillomavirus type 1a E7 protein (residues 1-88); assay: HPV1a E7 small-molecule binders, primary screen, biochemical, small-molecule microarray, residues 1-88, 635 nm (AID 1129); details: small-molecule microarray binding, fluorescence 635 nm; higher = more signal
# [13] = target: Focal adhesion kinase 1 (Homo sapiens) (UniProt Q05397); assay: small-molecule microarray binders of FAK, primary screen, biochemical, 635/667 nm fluorescence, BSA, DTT (AID 1130); details: PTK2 binding, 635 nm fluorescence, higher = more signal;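 further: composite of spot emission at 667 nm and signal to noise over triplicate slides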
# Sequence of Focal adhesion kinase 1 (Homo sapiens) (Q05397 whole entry, looked up): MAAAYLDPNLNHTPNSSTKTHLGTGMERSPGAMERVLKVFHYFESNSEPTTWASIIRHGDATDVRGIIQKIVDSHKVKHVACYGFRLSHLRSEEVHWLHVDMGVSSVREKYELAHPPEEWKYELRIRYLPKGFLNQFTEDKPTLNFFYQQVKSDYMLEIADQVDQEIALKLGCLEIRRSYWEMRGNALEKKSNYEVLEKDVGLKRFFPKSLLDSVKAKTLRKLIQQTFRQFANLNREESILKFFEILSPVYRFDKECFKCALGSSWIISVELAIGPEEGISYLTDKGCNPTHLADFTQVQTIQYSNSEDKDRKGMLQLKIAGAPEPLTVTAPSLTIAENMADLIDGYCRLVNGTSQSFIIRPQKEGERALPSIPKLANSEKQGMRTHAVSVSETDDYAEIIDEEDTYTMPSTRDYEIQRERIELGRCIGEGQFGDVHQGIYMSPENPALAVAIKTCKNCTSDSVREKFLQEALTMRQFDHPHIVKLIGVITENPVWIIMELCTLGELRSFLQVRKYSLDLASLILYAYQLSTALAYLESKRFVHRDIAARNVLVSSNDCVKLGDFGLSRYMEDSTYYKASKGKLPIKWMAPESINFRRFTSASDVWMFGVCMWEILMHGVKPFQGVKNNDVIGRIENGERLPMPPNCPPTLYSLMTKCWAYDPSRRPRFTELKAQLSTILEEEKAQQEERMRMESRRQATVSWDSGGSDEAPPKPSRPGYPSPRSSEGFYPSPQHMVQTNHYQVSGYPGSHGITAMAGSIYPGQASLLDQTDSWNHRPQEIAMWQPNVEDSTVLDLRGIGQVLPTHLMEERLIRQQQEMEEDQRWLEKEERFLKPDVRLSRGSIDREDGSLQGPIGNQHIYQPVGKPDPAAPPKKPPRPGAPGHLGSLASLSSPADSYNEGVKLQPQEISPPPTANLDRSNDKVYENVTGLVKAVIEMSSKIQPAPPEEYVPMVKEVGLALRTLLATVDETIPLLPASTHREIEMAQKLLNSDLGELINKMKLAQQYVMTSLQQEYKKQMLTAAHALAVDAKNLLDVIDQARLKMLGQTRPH
# [14] = test system: Fibrinogen (Alexa647-labelled); assay: fibrinogen binders on compound microarrays, profiling panel, artefact control for SMM control-protein annotation, biochemical, small-molecule microarray, 635/667 nm fluorescence (AID 1131); details: fibrinogen-A647 binding fluorescence, higher = more signal;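 further: z-score merges 667 nm fluorescence with per-spot signal-to-noise over triplicate slides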
# [15] = target: Follistatin (Homo sapiens) (UniProt P19883); assay: follistatin binders on small-molecule microarrays, primary screen, biochemical, small-molecule microarray, 635/667 nm fluorescence (AID 1132); details: FST binding, 635 nm fluorescence, higher = more signal
# Sequence of Follistatin (Homo sapiens) (P19883 whole entry, looked up): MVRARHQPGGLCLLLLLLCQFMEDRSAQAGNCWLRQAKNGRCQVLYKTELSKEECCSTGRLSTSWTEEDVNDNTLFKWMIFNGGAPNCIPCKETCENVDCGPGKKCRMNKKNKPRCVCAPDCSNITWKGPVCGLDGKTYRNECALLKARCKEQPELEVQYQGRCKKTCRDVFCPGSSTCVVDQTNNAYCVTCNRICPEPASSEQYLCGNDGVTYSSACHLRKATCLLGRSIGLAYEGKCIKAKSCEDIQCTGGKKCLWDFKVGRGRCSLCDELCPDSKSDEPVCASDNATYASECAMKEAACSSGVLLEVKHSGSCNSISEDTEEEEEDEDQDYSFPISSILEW
# [16] = target: Fibroblast growth factor 2 (Homo sapiens) (UniProt P09038); assay: FGF2 binders on small-molecule microarrays, primary screen, biochemical, small-molecule microarray, 635/667 nm fluorescence (AID 1133); details: small-molecule microarray binding, FGF2, fluorescence 635/667; higher = more signal
# Sequence of Fibroblast growth factor 2 (Homo sapiens) (P09038 whole entry, looked up): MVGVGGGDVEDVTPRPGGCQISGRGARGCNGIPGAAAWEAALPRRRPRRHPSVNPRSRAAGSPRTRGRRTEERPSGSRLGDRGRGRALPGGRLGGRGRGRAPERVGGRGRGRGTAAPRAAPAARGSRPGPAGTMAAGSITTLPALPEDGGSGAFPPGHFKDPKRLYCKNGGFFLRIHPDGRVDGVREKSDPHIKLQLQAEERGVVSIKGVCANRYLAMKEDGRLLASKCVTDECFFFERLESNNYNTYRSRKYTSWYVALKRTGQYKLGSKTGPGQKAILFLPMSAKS
# [17] = mitochondrial membrane potential change in A549 cells, profiling panel, cell-based, JC-1 fluorescence, basal, 24 h, 100 nL (AID 1138); details: higher = more signal;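 further: A549 lung adenocarcinoma cells under basal conditions with no added stimulus; test concentration not given here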
# [18] = test system: Lefty1; assay: Lefty1 binders on small-molecule microarrays, primary screen, biochemical, small-molecule microarray, 635/667 nm fluorescence (AID 1139); details: small-molecule microarray binding, fluorescence 635/667; higher = more signal
# [19] = test system: wheat germ agglutinin (Triticum aestivum), Alexa647-labelled; assay: wheat germ agglutinin binders on compound microarrays, profiling panel, artefact control for SMM control-protein annotation, biochemical, small-molecule microarray, 635/667 nm fluorescence (AID 1140); details: WGA-A647 binding, 635 nm fluorescence, higher = more signal;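 further: score merges 667 nm feature emission with signal to noise over triplicate slides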
# [20] = target: Luciferin 4-monooxygenase (Photinus pyralis) (UniProt P08659); assay: firefly luciferase enzyme inhibitors, primary screen, biochemical, luminescence, purified enzyme, 2006 set (AID 1141); details: SteadyGlo luminescence, 30 min, higher = more signal, called active from +8 up or from −8 down;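 further: cell-free assay with purified firefly luciferase at 100 ng per well in PBS; test concentration not given here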
# Sequence of Luciferin 4-monooxygenase (Photinus pyralis) (P08659 whole entry, looked up): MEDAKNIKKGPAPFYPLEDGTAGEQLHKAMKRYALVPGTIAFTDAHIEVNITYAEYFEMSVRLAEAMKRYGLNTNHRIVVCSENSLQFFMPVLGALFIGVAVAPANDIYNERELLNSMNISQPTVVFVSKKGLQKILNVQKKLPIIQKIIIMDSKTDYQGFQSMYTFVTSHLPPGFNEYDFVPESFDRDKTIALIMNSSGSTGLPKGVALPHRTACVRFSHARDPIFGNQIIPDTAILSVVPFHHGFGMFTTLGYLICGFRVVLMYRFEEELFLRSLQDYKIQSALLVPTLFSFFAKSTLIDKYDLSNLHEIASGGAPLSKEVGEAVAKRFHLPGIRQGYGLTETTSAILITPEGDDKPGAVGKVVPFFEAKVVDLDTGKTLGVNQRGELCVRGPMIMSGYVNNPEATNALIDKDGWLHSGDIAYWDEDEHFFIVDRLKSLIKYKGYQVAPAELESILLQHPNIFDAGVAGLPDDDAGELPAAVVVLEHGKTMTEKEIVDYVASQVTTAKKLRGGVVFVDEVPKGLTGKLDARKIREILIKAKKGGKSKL
Compound,composite z-score [1],composite Z-score [2],composite z-score [3],composite z-score [4],composite z-score [5],composite z-score [6],composite z-score [7],composite z-score [8],composite z-score [9],composite z-score [10],composite z-score [11],composite z-score [12],composite z-score [13],composite z-score [14],composite z-score [15],composite z-score [16],z-score [17],composite z-score [18],composite z-score [19],z-score [20]
Cc1ccc(S[C@]2(C(=O)NCCCN(C)C)CC(=O)N(Cc3cc(C(F)(F)F)cc(C(F)(F)F)c3)[C@@H]2c2ccc(CO)cc2I)cc1,-0.39,-0.86 (inactive),0.462,-0.0492,0.773,0.961,0.135,0.375,-0.395,-1.79,0.336,-0.77,-0.0785,-0.604,-0.816,-0.862,0.197,-0.536,0.0799,0.828 (inactive)
COC(=O)[C@@]1(Cc2ccccc2)N=C(c2ccc(OCCCO)cc2)O[C@H]1c1ccccc1,0.103,0.216 (inactive),-0.17,-0.0179,0.624,2.76,1.07,-0.0634,0.0607,0.889,2.44,1.2,0.428,-0.381,0.385,1.65,-0.56,-0.63,0.609,-5.51 (inactive)
COCCCNC(=O)[C@@]1(C)c2ccccc2C(=O)N(C(C)C)[C@H]1c1ccc(CO)cc1,-0.106,0.466 (inactive),0.0001,0.0023,0.693,0.75,0.0526,1.16,1.08,0.67,1.42,1.14,0.624,0.648,1.16,0.802,0.168,0.499,0.342,-0.336 (inactive)
[N-]=[N+]=Nc1ccccc1[C@H]1OC(c2ccc(OCCCO)cc2)=N[C@@]1(CCS(=O)(=O)c1ccccc1)C(=O)NCC(O)CO (stereo not given in full),0.876,-0.0683 (inactive),0.102,-0.0984,0.718,3.02,0.261,1.33,-0.907,0.833,1.52,0.94,0.605,1.07,1.27,0.057,0.233,-0.0179,0.914,-9.88 (active)
CC1(C)[C@@H]2CC(C(O)C3C=CC4C(=O)N(c5ccccc5)C(=O)C4N3Nc3ccc([N+](=O)[O-])cc3)=C[C@H]1C2 (stereo not given in full),0.973,0.131 (inactive),0.101,-0.106,0.425,2.8,0.0175,1.33,0.649,1.17,1.11,1.27,0.368,1.04,1.16,0.488,-1.25,0.619,0.728,0.285 (inactive)
CCCC[C@@H]1C[C@H]1[C@@H](NC(=O)C(C)(C)C)c1ccc(C(F)(F)F)cc1,0.315,-0.414 (inactive),-0.222,-0.0986,0.289,0.834,0.0265,-0.305,-2.05,-0.0101,1.73,0.779,0.702,-0.27,-1.57,-1.4,-1.08,-0.722,-0.372,-3.32 (inactive)
CC(C)=CCN[C@H](CO)c1ccccc1,-0.0472,-0.139 (inactive),-0.0122,-0.14,-0.115,0.0524,-0.021,-0.127,0.218,0.0857,-0.23,-0.341,-0.0383,0.118,0.546,0.314,-0.989,0.564,-0.246,0.765 (inactive)
C=C(C)[C@@H]1CC=C(C(O)C2C=CC3C(=O)N(c4ccccc4)C(=O)C3N2Nc2ccccc2)CC1 (stereo not given in full),0.889,0.788 (inactive),0.75,0.405,0.879,2.84,0.736,1.3,0.543,1.13,0.858,1.24,0.0294,0.982,1.22,0.001,-0.369,0.226,1.32,-1.24 (inactive)
O=C(c1ccccc1)N1Cc2ccccc2C[C@@]2(COC(c3ccc(OCCCO)cc3)=N2)C1=O,0.833,-0.305 (inactive),-0.0647,-0.0304,0.288,2.66,0.549,1.29,0.271,1.11,2.32,1.23,0.242,0.905,1.34,1.45,0.604,0.663,0.71,-1.31 (inactive)
O=C1c2ccccc2[C@](Cc2ccccc2I)(C(=O)NCC(F)(F)F)[C@H](c2ccc(CO)cc2)N1Cc1ccccc1Cl,0.83,-0.228 (inactive),0.0445,-0.0811,0.596,2.04,1.42,1.29,-0.466,1.09,-0.176,1.19,1.22,0.722,1.1,0.138,0.423,0.883,0.549,0.406 (inactive)
